Measurements taken from PubChem BioAssay (EPA / NIEHS).
Results filed as inconclusive are left out. Some structures have more than one record in an assay (separate samples or runs), and their calls can disagree. The source made the active and inactive calls. How the source made its calls, unless noted: active means hit-call score of the fitted dose curve at least 0.9, where 1 is the maximum; inactive means score below 0.9.

Experiments:
[1] = read-out: Monokine induced gamma interferon (MIG), CXCL9 (gene 4283); assay: BSK_3C_MIG: BioMAP Diversity Plus: 3C Assay for Monokine induced gamma interferon (MIG) Biomarker Activity (AID 2283021); conditions: primary human endothelial cells (HUVEC); actives raise or lower the signal;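 on AC50: MIG protein level measured by immunoassay in the treated endothelial cultures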
Outline: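 HUVEC primary endothelial cultures dosed with chemical; MIG quantified by ELISA at 24 h. Data fitted bidirectionally against DMSO control, with parallel SRB total-protein staining for cytotoxicity.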

[2] = BSK_3C_SRB: Viability Assessment in the BioMAP Diversity Plus: 3C Assay (AID 2283023); conditions: primary human endothelial cells (HUVEC);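 further: cells read 24 h after compound dosing; fitted both ways against DMSO so a hit may be signal rise or drop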
Outline: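 HUVEC, 24 h post-dose; 10% TCA fix, 0.1% SRB stain, A560 nm. Bidirectional curve fit vs DMSO negative control.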

[3] = read-out: Matrix Metallopeptidase 1 (MMP1), MMP1 (gene 4312); assay: BSK_BE3C_MMP1: BioMAP Diversity Plus: BE3C Assay for Matrix Metallopeptidase 1 (MMP1) Biomarker Activity (AID 2283024); conditions: primary human bronchial epithelial cells; actives raise or lower the signal
Outline: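 Human primary bronchial epithelial cells (BE3C system) dosed for 24 h; MMP-1 quantified by ELISA. Bidirectional fit against DMSO; cytotoxicity tracked in parallel cultures by SRB total-protein staining.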

[4] = read-out: Pselectin, SELP (gene 6403); assay: BSK_4H_Pselectin: BioMAP Diversity Plus: 4H Assay for Pselectin Biomarker Activity (AID 2283026); conditions: primary human endothelial cells (HUVEC); actives raise or lower the signal
Outline: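 Primary human umbilical vein endothelial cells were treated 24 h, and cell-surface P-selectin was then quantified by ELISA. Bidirectional fit versus DMSO; cytotoxicity checked in parallel cultures by SRB total-protein staining.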

[5] = BSK_4H_SRB: Viability Assessment in the BioMAP Diversity Plus: 4H Assay (AID 2283027); conditions: primary human endothelial cells (HUVEC);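 further: cells exposed to compound for 24 h before staining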;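 on AC50: curves fitted both ways versus DMSO so AC50 may be loss or gain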
Outline: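 Human umbilical vein endothelial cells were dosed with chemical and, after 24 h, fixed with 10% TCA, stained with 0.1% sulforhodamine B, and read at 560 nm to give total protein as a cytotoxicity measure. Bidirectional fitting relative to DMSO control.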

[6] = BSK_BE3C_SRB: Viability Assessment in the BioMAP Diversity Plus: BE3C Assay (AID 2283028); conditions: primary human bronchial epithelial cells;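 on AC50: fitted both ways so AC50 may mark signal gain or loss versus DMSO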
Outline: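 Primary human bronchial epithelium; chemical dosing, 24 h; 10% TCA fix, 0.1% SRB stain, A560; bidirectional fit vs DMSO baseline.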

[7] = read-out: Thrombomodulin, THBD (gene 7056); assay: BSK_3C_Thrombomodulin: BioMAP Diversity Plus: 3C Assay for Thrombomodulin Biomarker Activity (AID 2283029); conditions: primary human endothelial cells (HUVEC); actives raise or lower the signal
Outline: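 Human umbilical vein endothelial cells were exposed to chemicals for 24 h; cell-surface thrombomodulin quantified by ELISA, with bidirectional fitting against DMSO baseline.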

[8] = read-out: Urokinase-type plasminogen activator receptor (uPAR), PLAUR (gene 5329); assay: BSK_4H_uPAR: BioMAP Diversity Plus: 4H Assay for Urokinase-type plasminogen activator receptor (uPAR) Biomarker Activity (AID 2283030); conditions: primary human endothelial cells (HUVEC); actives raise or lower the signal
Outline: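 HUVEC, 24 h post-dose; uPAR by ELISA; bidirectional fit vs DMSO baseline.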

[9] = target: human Vitamin D Receptor (VDR), VDR (gene 7421) (UniProt P11473); assay: ATG_VDR_TRANS: Attagene TRANS-FACTORIAL HepG2 Assay for human Vitamin D Receptor (VDR) (AID 2283022; active means hit-call score of the fitted dose curve at least 0.9, where 1 is the maximum)
Sequence of human Vitamin D Receptor (VDR), VDR (gene 7421) (P11473 whole entry, looked up, the tested form may be a part): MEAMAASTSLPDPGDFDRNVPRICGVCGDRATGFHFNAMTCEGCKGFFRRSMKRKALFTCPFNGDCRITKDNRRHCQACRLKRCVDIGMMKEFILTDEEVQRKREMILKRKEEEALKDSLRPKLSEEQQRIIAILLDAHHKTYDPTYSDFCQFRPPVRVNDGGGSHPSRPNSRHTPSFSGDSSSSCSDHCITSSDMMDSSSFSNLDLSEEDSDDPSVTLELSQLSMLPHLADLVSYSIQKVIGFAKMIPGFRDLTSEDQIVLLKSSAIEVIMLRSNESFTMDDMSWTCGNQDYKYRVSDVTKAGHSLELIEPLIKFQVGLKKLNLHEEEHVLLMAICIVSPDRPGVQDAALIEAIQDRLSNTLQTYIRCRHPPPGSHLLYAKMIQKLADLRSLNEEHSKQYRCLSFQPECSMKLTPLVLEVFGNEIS
Outline: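 RT-PCR/capillary electrophoresis read-out of reporter mRNA induction in transiently transfected HepG2; 24 h dosing; chimeric NR-Gal4 (TRANS format); gain-of-signal fit against DMSO baseline.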

[10] = BSK_3C_Vis: BioMAP Diversity Plus: 3C Assay for Morphology Visualization (AID 2283025); conditions: primary human endothelial cells (HUVEC);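 further: fitted both ways so gain or loss versus DMSO counts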;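 on AC50: light microscopy image of cell morphology used as background control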
Outline: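 Human umbilical vein endothelial cell morphology was inspected by light microscopy 24 h after chemical dosing; scored bidirectionally relative to DMSO.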

Measured: AC50

CC(C)(C)c1cccc(C(C)(C)C)c1O
not listed: [9] | [10]
inactive: all other assays above

FC(F)(I)C(F)(F)C(F)(F)C(F)(F)C(F)(F)C(F)(F)I
inactive: [7]
active: [4] 14.6 µM [middle of 5 runs] | [6] 23.6 µM [middle of 5 runs] | [7] 30 µM [middle of 4 runs]

CCCCOCCO
not listed: [9] | [10]
inactive: all other assays above

Cc1ccc(S(=O)(=O)O)c(C)c1
inactive: [9]

Nc1cccc2c(N)cccc12
not listed: [10]
inactive: all other assays above

O=C(OCCOCCOC(=O)c1ccccc1)c1ccccc1
not listed: [9] | [10]
inactive: all other assays above

CCCCC(CC)COC(=O)CCCCC(=O)OCC(CC)CCCC (configuration not stated)
not listed: [9]
inactive: all other assays above

CCCCC[C@H](O)CC(=O)CCc1ccc(O)c(OC)c1
inactive: [9]

CCOC(=O)CC(O)(CC(=O)OCC)C(=O)OCC
not listed: [9] | [10]
inactive: all other assays above

Cc1cc(CCN2CCN(c3nsc4ccccc34)CC2)cc2c1NC(=O)CC2(C)C
inactive: [9]
active: [1] 35.8 µM | [2] 26.5 µM | [3] 31.2 µM | [4] 16.5 µM | [5] 20 µM | [6] 32.4 µM | [7] 4.31 µM | [8] 4.39 µM

N#C[C@@H]1CC(F)(F)CN1C(=O)CNC1CC2CCC(C1)N2c1ncccn1 (some centres not stated)
active: [2] 8.06 µM | [10] 5.57 µM
not listed: [9]
inactive: all other assays above

C#C[C@]1(O)CC[C@H]2[C@@H]3CCC4=CC(=O)CC[C@@H]4[C@H]3CC[C@@]21C
active: [2] 5.17 µM | [5] 17.1 µM | [8] 11 µM
not listed: [9]
inactive: all other assays above

O=c1c(-c2ccc(O)cc2)coc2cc(O)ccc12
active: [4] 20 µM
not listed: [9] | [10]
inactive: all other assays above

CC(C)(C)c1cc(C(C)(C)C)c(O)c(C(C)(C)C)c1
active: [3] 10.5 µM | [4] 20 µM | [7] 6.29 µM
not listed: [9] | [10]
inactive: all other assays above

CCN(CC)CCNc1ccc(CNC=O)c2sc3ccc(OC)cc3c(=O)c12
inactive: [6] | [7]
active: [9] 1.47 µM | [2] 17.7 µM | [3] 20 µM | [4] 14.3 µM | [5] 25.4 µM | [8] 9.57 µM

COCC(C)O (configuration not stated)
not listed: [10]
inactive: all other assays above

CC(O)C(=O)O (configuration not stated)
inactive: [9]

O=C(O)c1ccccc1C(c1ccc(O)cc1)c1ccc(O)cc1
not listed: [9] | [10]
inactive: all other assays above

CC(C)(C)c1ccc(O)c(C(C)(C)C)c1
active: [1] 14.7 µM | [2] 9.68 µM | [3] 32.4 µM | [4] 7.52 µM | [5] 12.4 µM | [6] 32 µM | [8] 10.6 µM
inactive: [9] | [7]

CCCCCCCCC(=O)O
not listed: [9]
inactive: all other assays above

CC1=C(/C=C/C(C)=C/C=C/C(C)=C/C(=O)O)C(C)(C)CCC1
active: [3] 0.854 µM | [4] 31.7 µM
not listed: [10]
inactive: all other assays above
